In PubChem BioAssay (Tox21):
“And” between values parts separate entries of the source, which are not always exact repeats. Equal values may be shown once. Unmarked numbers belong to inactive results. Results filed as inconclusive are left out. Where a call stands in place of a potency, no number is given. The source made the active and inactive calls. Unless noted, calls follow the shape of the dose curve; as a rule, active = well fitted curve in the direction sought with a large enough effect in the repeat runs; inconclusive = weak or mixed curves; inactive = flat fitted curve, though single readings scatter.

Tests used:
[1] = qHTS assay to test for compound auto fluorescence at 535 nm (green) in HEK293 cells (AID 720680)
[2] = qHTS assay to test for compound auto fluorescence at 460 nm (blue) in HEK293 cell free culture (AID 720681)
How it was run: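 Blue fluorescence (Ex 405/Em 460 nm, triamterene-equivalent) was read immediately after pin transfer of compound or DMSO into medium (DMEM, 10% FBS) without cells.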

[3] = qHTS assay to test for compound auto fluorescence at 535 nm (green) in HEK293 cell free culture (AID 720682)
How it was run: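 No cells present: wells hold DMEM supplemented with 10% FBS, into which compound or vehicle is pinned. Green emission is then recorded (485 nm excitation, 535 nm emission) and scaled to fluorescein.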

[4] = qHTS assay to test for compound auto fluorescence at 590 nm (red) in HEK293 cell free culture (AID 720683)
How it was run: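 Red-channel autofluorescence of compounds in culture medium (DMEM, 10% FBS), no cells, measured at 540/590 nm. Rose Bengal sodium is the reference fluorophore for equivalence.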

[5] = qHTS assay to test for compound auto fluorescence at 590 nm (red) in HepG2 cell free culture (AID 720684)
How it was run: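 No cells present: MEM + 10% FBS only. Compound pinned in, red label read (540/590 nm). Activity = fluorescence equivalent to Rose Bengal sodium.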

[6] = qHTS assay to test for compound auto fluorescence at 460 nm (blue) in HepG2 cell free culture (AID 720685)
How it was run: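 Cell-free plates of MEM plus 10% FBS received 23 nL compound or DMSO vehicle; blue-channel (405/460 nm) intensity scored against triamterene as reference fluorophore.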

[7] = qHTS assay to test for compound auto fluorescence at 535 nm (green) in HepG2 cell free culture (AID 720686)
[8] = qHTS assay to test for compound auto fluorescence at 460 nm (blue) in HepG2 cells (AID 720687)
How it was run: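 Blue-channel autofluorescence (Ex/Em 405/460 nm, triamterene-equivalent) was measured after 1 hr compound exposure at 37 C, 5% CO2. Cells were HepG2, plated overnight at 37 C in MEM plus 10% FBS.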

[9] = target: Glucocorticoid receptor (Homo sapiens) (UniProt P04150); assay: qHTS assay to identify small molecule agonists of the glucocorticoid receptor (GR) signaling pathway (AID 720691; active = well fitted activation curve with a large enough effect in the signal ratio in the repeat runs, not every such curve was filed as active; the % refers to the signal ratio)
How it was run: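 HeLa GR-bla reporter line; cells pre-incubated 4 h, compound in DMSO 18 h at 37 C; LiveBLAzer B/G FRET substrate 2 h RT; fluorescence intensity read-out.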

[10] = target: Glucocorticoid receptor (Homo sapiens) (UniProt P04150); assay: qHTS assay to identify small molecule antagonists of the glucocorticoid receptor (GR) signaling pathway (AID 720692; active = well fitted inhibition curve with a large enough effect in the signal ratio in the repeat runs, not every such curve was filed as active; the % refers to the signal ratio; also: potency is read from the fitted curve at half-maximal effect)
How it was run: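 Read-out: beta-lactamase FRET substrate fluorescence, 2 h at room temperature, in HeLa cells stably carrying a GRE-driven bla reporter. Compounds were co-incubated with 5 nM dexamethasone agonist (final) for 18 h at 37 C.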

Glucocorticoid receptor (Homo sapiens), sequence (P04150 whole entry, looked up): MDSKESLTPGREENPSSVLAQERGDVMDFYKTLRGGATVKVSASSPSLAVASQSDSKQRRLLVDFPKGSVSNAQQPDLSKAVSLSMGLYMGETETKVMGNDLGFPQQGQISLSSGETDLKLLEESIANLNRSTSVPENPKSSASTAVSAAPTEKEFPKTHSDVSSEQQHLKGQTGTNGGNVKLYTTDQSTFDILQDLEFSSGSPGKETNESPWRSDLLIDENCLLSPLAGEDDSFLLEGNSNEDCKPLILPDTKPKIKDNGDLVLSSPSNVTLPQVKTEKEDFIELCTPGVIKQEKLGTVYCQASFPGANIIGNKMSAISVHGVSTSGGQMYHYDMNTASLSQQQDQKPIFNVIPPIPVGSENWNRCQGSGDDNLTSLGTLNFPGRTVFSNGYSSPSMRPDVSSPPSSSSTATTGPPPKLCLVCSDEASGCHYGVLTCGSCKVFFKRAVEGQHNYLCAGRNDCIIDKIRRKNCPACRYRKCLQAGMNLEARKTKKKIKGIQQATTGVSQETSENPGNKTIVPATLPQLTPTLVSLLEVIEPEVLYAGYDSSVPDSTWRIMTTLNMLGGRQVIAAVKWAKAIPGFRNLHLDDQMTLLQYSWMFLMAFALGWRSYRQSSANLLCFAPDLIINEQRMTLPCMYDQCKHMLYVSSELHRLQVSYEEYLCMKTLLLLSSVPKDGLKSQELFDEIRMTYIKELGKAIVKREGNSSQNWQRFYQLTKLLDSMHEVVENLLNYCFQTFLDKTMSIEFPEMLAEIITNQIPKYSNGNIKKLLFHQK

| SMILES | Potency [1] | Potency [2] | Potency [3] | outcome [4] | outcome [5] | Potency [6] | Potency [7] | Potency [8] | Potency [9] | Potency [10] | fluorescence, % of fluorescein [1] | fluorescence, % of fluorescent control [2] | activity change [3] | fluorescence, % of fluorescent control [4] | fluorescence, % of Rose Bengal [5] | fluorescence, % of fluorescent control [6] | fluorescence, % of fluorescein control [7] | fluorescence, % of fluorescent control [8] |
| --- | --- | --- | --- | --- | --- | --- | --- | --- | --- | --- | --- | --- | --- | --- | --- | --- | --- | --- |
| c1ccc2n[nH]nc2c1 | inactive | inactive | inactive | inactive | inactive | inactive | inactive | inactive | inactive | inactive |  |  |  |  |  |  |  |  |
| O=C(O)CCc1ccccc1 | inactive | inactive | inactive | inactive | inactive | inactive | inactive | inactive | inactive | inactive |  |  |  |  |  |  |  |  |
| CC(C(O)c1ccc(O)cc1)N1CCC(Cc2ccccc2)CC1 (stereo not drawn) | inactive | inactive | inactive | inactive | inactive | inactive | inactive | inactive | inactive |  |  |  |  |  |  |  |  |  |
| CCn1cc(C(=O)O)c(=O)c2cc(F)c(N3CCNC(C)C3)c(F)c21 (stereo not drawn) | inactive | inactive | inactive | inactive | inactive | inactive | inactive | inactive | inactive | inactive |  |  |  |  |  |  |  |  |
| CC[C@H]1CN2CCc3cc(OC)c(OC)cc3[C@@H]2C[C@@H]1C[C@H]1NCCc2cc(OC)c(OC)cc21 | inactive | inactive | inactive | inactive | inactive | inactive | inactive | inactive | inactive | 1.51 µM (active) |  |  |  |  |  |  |  |  |
| C/C=C/c1ccc(OCC)c(O)c1 | inactive | inactive | inactive | inactive | inactive | inactive | inactive | inactive | inactive | inactive |  |  |  |  |  |  |  |  |
| CCC(=O)/C=C/C1C(C)=CCCC1(C)C (stereo not drawn) | inactive | inactive | inactive | inactive | inactive | inactive | inactive | inactive | inactive | inactive |  |  |  |  |  |  |  |  |
| NC(N)=Nc1nc(CSCC/C(N)=N/S(N)(=O)=O)cs1 | inactive | inactive | inactive | inactive | inactive | inactive | inactive | inactive | inactive | inactive |  |  |  |  |  |  |  |  |
| O=C(O)CP(=O)(O)O | inactive | inactive | inactive | inactive | inactive | inactive | inactive | inactive | inactive | inactive |  |  |  |  |  |  |  |  |
| CC(C)(C)NC(=O)[C@@H]1CN(Cc2cccnc2)CCN1C[C@@H](O)C[C@@H](Cc1ccccc1)C(=O)N[C@H]1c2ccccc2C[C@H]1O | inactive | inactive | inactive | inactive | inactive | inactive | inactive | inactive | inactive | inactive |  |  |  |  |  |  |  |  |
| C=CS(=O)(=O)O | inactive | inactive | inactive | inactive | inactive | inactive | inactive | inactive | inactive | inactive |  |  |  |  |  |  |  |  |
| CCCCCCCCCCCC[N+](C)(C)C | inactive | inactive | inactive | inactive | inactive | inactive | inactive | inactive | inactive | 21.8 µM (active) and 21.9 µM (active) |  |  |  |  |  |  |  |  |
| CC(N)=O | inactive | inactive | inactive | inactive | inactive | inactive | inactive | inactive | inactive | inactive |  |  |  |  |  |  |  |  |
| CN(C)c1ccc(C(=C2C=CC(=[N+](C)C)C=C2)c2ccccc2)cc1 | inactive | inactive | inactive | inactive | inactive | inactive | inactive | inactive | inactive |  |  |  |  |  |  |  |  |  |
| CCN(CC)C(=S)SSC(=S)N(CC)CC | inactive | inactive | inactive | inactive | inactive | inactive | inactive | inactive | inactive | inactive |  |  |  |  |  |  |  |  |
| NC(=Nc1ccccc1)Nc1ccccc1 | inactive | inactive | inactive | inactive | inactive | inactive | inactive | inactive | inactive | inactive |  |  |  |  |  |  |  |  |
| CCCCCCCCCCCCCCCCCl |  |  |  |  |  |  |  |  | inactive | inactive | -0.0655% [at 18.6 µM] | -0.061% [at 18.6 µM] | -0.0974% [at 18.6 µM, hits give high values] | -0.466% [at 18.6 µM] | -0.0105% [at 18.6 µM] | -0.0526% [at 18.6 µM] | -0.0406% [at 18.6 µM] | -0.0903% [at 18.6 µM] |

| SMILES | Potency [1] | Potency [2] | Potency [3] | outcome [4] | outcome [5] | Potency [6] | Potency [7] | Potency [8] | Potency [9] | Potency [10] | fluorescence, % of fluorescein [1] | fluorescence, % of fluorescent control [2] | activity change [3] | fluorescence, % of fluorescent control [4] | fluorescence, % of Rose Bengal [5] | fluorescence, % of fluorescent control [6] | fluorescence, % of fluorescein control [7] | fluorescence, % of fluorescent control [8] |
| --- | --- | --- | --- | --- | --- | --- | --- | --- | --- | --- | --- | --- | --- | --- | --- | --- | --- | --- |
| CC(C)(O)CCC(C)(C)O | inactive | inactive | inactive | inactive | inactive | inactive | inactive | inactive | inactive | inactive |  |  |  |  |  |  |  |  |
| CCc1cc(C(C)(C)C)c(O)c(C(C)(C)C)c1 | inactive | inactive | inactive | inactive | inactive | inactive | inactive | inactive | inactive | inactive |  |  |  |  |  |  |  |  |
| CCC(C)(Oc1ccc(C2(c3ccc(OC(C)(CC)C(=O)O)cc3)CCCCC2)cc1)C(=O)O (stereo not drawn) | inactive | inactive | inactive | inactive | inactive | inactive | inactive | inactive | inactive | inactive |  |  |  |  |  |  |  |  |
| CCOc1ccccc1C(N)=O | inactive | inactive | inactive | inactive | inactive | inactive | inactive | inactive | inactive | inactive |  |  |  |  |  |  |  |  |
| CC1=C(C=O)C(C)(C)CC=C1 | inactive | inactive | inactive | inactive | inactive | inactive | inactive | inactive | inactive | inactive |  |  |  |  |  |  |  |  |
| Cc1cccc(O)c1C | inactive | inactive | inactive | inactive | inactive | inactive | inactive | inactive | inactive | inactive |  |  |  |  |  |  |  |  |
| C=CC(=O)OCCCCCCCC | inactive | inactive | inactive | inactive | inactive | inactive | inactive | inactive | inactive | inactive |  |  |  |  |  |  |  |  |
| Cc1cccc([N+](=O)[O-])c1C(=O)O | inactive | inactive | inactive | inactive | inactive | inactive | inactive | inactive | inactive | inactive |  |  |  |  |  |  |  |  |
| OCCN1CCNCC1 | inactive | inactive | inactive | inactive | inactive | inactive | inactive | inactive | inactive | inactive |  |  |  |  |  |  |  |  |
| O=C(O)c1cn(-c2ccc(F)cc2)c2cc(N3CCNCC3)c(F)cc2c1=O | inactive | inactive | inactive | inactive | inactive | inactive | inactive | inactive | inactive | inactive |  |  |  |  |  |  |  |  |
| CC(C)(C)c1cc(C(C)(C)C)c(O)c(C(C)(C)C)c1 | inactive | inactive | inactive | inactive | inactive | inactive | inactive | inactive | inactive | inactive |  |  |  |  |  |  |  |  |
| O=C(O)c1cccc(C(=O)O)c1 | inactive | inactive | inactive | inactive | inactive | inactive | inactive | inactive | inactive | inactive |  |  |  |  |  |  |  |  |
| Nc1cc(Cl)c(-c2cc(Cl)c(N)cc2Cl)cc1Cl | inactive | inactive | inactive | inactive |  | inactive | inactive | inactive |  |  |  |  |  |  |  |  |  |  |
| O=C1CC2(CCCC2)CC(=O)N1CCCCN1CCN(c2ncccn2)CC1 | inactive | inactive | inactive | inactive |  | inactive | inactive | inactive |  |  |  |  |  |  |  |  |  |  |
| COc1cc(C(=S)N2CCOCC2)ccc1O | inactive | inactive | inactive | inactive | inactive | inactive | inactive | inactive | inactive | inactive |  |  |  |  |  |  |  |  |
| Nc1ccc(O)cc1 | inactive | inactive | inactive | inactive | inactive | inactive | inactive | inactive |  | 49 µM (active) |  |  |  |  |  |  |  |  |
| c1cnc2cc3c(cc2n1)C1CNCC3C1 | inactive |  | inactive | inactive | inactive | inactive | inactive | inactive |  |  |  |  |  |  |  |  |  |  |
